The nature of the test: ATG_PPRE_CIS: Attagene CIS-FACTORIAL HepG2 Assay for human Peroxisome Proliferator-activated Response Element (PPRE) (AID 2282958). The conditions noted are these: HepG2 PPRE cis-element reporter, Attagene transcription factor profiling; actives raise or lower the signal. The method, boiled down:
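Multiplexed reporter transcription units under cis-regulatory promoters were transfected into HepG2 cells to capture endogenous factor activity. A 24 h incubation preceded RNA isolation and fluorescent RT-PCR fragment analysis.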

SMILES strings stand for the structures. Activity calls are given as the source filed them. The calls were made as follows: active = hit-call score of the fitted dose curve at least 0.9, where 1 is the maximum; inactive = score below 0.9.

Consider `COc1nc(C)nc(NC(=O)NS(=O)(=O)c2ccccc2CCC(F)(F)F)n1`, for which the result was inactive.

The record behind these values is PubChem BioAssay (EPA / NIEHS).
